# Calb FLC: C. albicans growth modulation with fluconazole. C. albicans CaCi-2 (fluconazole-resistant clinical isolate) + fluconazole, Alamar Blue growth, 48 h. growth inhibition, % (test concentration not listed). 0.57% of 300,000 active;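 active = growth inhibition above about 58% in most replicates, limit read from the data, passing the limit was not always enough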;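 note: all wells also contain fluconazole at 8 µg/ml as a sub-toxic cotreatment; 0% = median of DMSO wells and 100% = median of geldanamycin control wells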
# Rin1-Abl PPI inh: inhibitors of human Rin1-Abl protein interaction; P00519+Q13671; TR-FRET Rin1/Abl binding, biochemical; inhibition, % at 7.35 µM; 0.4% of 360,000 active; in the data active = inhibition above about 5%, passing the limit was not always enough
# Fh CTSL1 inh: blocks F. hepatica cathepsin L1 in PFM18AAP counter-screen. recombinant F. hepatica cathepsin L1, Z-Leu-Arg-MCA fluorescence. inhibition, % at 5.96 µM. 0.49% of 300,000 active. AID 1906;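 active = inhibition above the mean of all tested compounds plus 3 SD, set per screening campaign, cut at about 17% in these data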;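 note: 0% = plate median of test compound wells and 100% = 1 µM Z-Phe-Ala-diazomethylketone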
# M18AAP inhibitor: PfM18AAP enzyme inhibition; recombinant PfM18AAP, H-Glu-NHMec fluorogenic cleavage; inhibition, % at 7.35 µM; 1.2% of 290,000 active; AID 1822;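 active = inhibition above the campaign mean inhibition over all tested compounds plus 3 SD, cut at about 28% in these data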;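 note: 0% = plate median of test compound wells and 100% = 2 mM ZnCl2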
# * hit, by the source's call; . = not tested or not shown. In the library only some 2.1% were active in any assay of this set; here they are far more common.
SMILES,Calb FLC,Rin1-Abl PPI inh,Fh CTSL1 inh,M18AAP inhibitor
CCCC(=O)NC(=S)Nc1ccccc1F,-8,6.3*,3,6
Cc1nn(C)c(C)c1/C=C/C(=O)c1ccc(Cl)cc1Cl,92*,0,4,-2
CCOC(=O)C1=CC[C@H]2c3c(c4ccccc4n3C)C(=O)C1N2C(=O)OC(C)(C)C,.,-1,.,.
CN1c2ccccc2C(C)(C)C12C=Cc1cc(O)ccc1O2 (centres undefined),8,4,-2,30*
COc1ccc(C(NC(C)=O)c2ccc3cccnc3c2O)c(OC)c1 (centres undefined),-3,1,2,.
CCN(CC(=O)Nc1ccccc1OC)C(=O)CSCC(=O)Nc1cccc(C)c1,.,1,.,.
CCCCN(C)S(=O)(=O)c1ccc(C(=O)Nc2nnc(-c3ccco3)o2)cc1,98*,1,-2,-5
O=C(Cc1c(F)cccc1Cl)NCCCn1ccnc1,-6,-1,0,28*
CCOC(=O)/C(C#N)=C1\CCCN1CC(N)=S,-10,1,1,31*
Cc1ccc2oc(=O)c3cnn(CC(=O)Nc4cc(-c5cccc(F)c5)no4)c3c2c1,-5,-2,0,0
CCOC(=O)c1cnc(SC2CC(=O)N(c3cccc(OC)c3)C2=O)nc1N (centres undefined),3,0,-1,29*
Cc1cc(C)c2c(=O)n(CC(=O)NC3CCCC3)sc2n1,6,-2,0,56*
CCOc1ccccc1CN1CCNC(=O)C1CC(=O)NCc1nc(C)cs1 (centres undefined),-2,-3,.,6
C(=N\NC1=Nc2cccc3cccc1c23)/c1ccccn1,94*,-3,.,17
Brc1cccc(CSc2nnc(-c3ccncc3)o2)c1,81*,2,-2,-8
S=c1[nH]nc(Cc2ccccc2)n1-c1cccc2ccccc12,27,-2,-2,5
CCn1nnnc1NC(=O)c1cc(Cl)c(OC)c(Cl)c1,76*,-6,1,-3
CCOC(=O)c1c(C)oc(NC(=O)CCl)c1C(=O)OCC,-9,3,84*,10
O=C1NCCCC2c3c(cc(Br)c(O)c3Br)OC12N1CCOCC1 (centres undefined),26,-17,0,1
Cc1[nH]c2ccccc2c1Cc1nnc(SCCC#N)o1,6,3,-1,-6
O=C(COc1ccc2c(c1)CCC2)N1CCN(c2cccc(C(F)(F)F)c2)CC1,112*,0,2,-3
CCOc1ccc(/C=C/C(=O)c2cc(Br)ccc(=O)c2O)cc1,.,3,-1,28
COc1ccc(NC(=O)Nc2nc3c(s2)CCCC3)cc1,80*,0,-1,-2
CCOC(=O)C1C(=O)C(=O)N(Cc2ccccc2)C1C(=O)OCC (centres undefined),.,-1,.,.
COc1ccccc1OCC(=O)N/N=C/C=C/c1ccc([N+](=O)[O-])o1,94*,1,-1,8
SMILES,Calb FLC,Rin1-Abl PPI inh,Fh CTSL1 inh,M18AAP inhibitor
CCOC(=O)/C=C/C(=O)Nc1ccc(-c2nnc3n2CCCCC3)cc1,-3,6,37*,-13
O=C(NCCN1CCOCC1)NC1(C(F)(F)F)Oc2ccccc2O1,-6,5,4,72*
Nc1c(C(=O)NCC2CCCO2)sc2nc3c(c(-c4ccco4)c12)CC/C3=C\c1ccco1 (centres undefined),.,5.6*,.,24
CC(/C=C/c1ccc(N(C)C)cc1)=N\N=C(/N)SC1CC(=O)N(c2ccc(C(=O)O)cc2)C1=O (centres undefined),-4,3,22*,8
Cc1cc(N2CCCC2)ccc1NC(=O)CN1C(=O)NC(C)(c2ccccc2)C1=O (centres undefined),1,1,-2,30*
COc1ccc(C(C(=O)NC2CCCCC2)N(C(=O)CCl)c2cccc(Cl)c2)cc1 (centres undefined),-7,0,3,2
O=C1OC(Nc2cc(Br)cc3cccnc23)c2ccccc21 (centres undefined),11,3,98*,7
O=C(CN1CCCc2ccccc21)N/N=C/c1ccccc1,1,-5,-1,6
CN(CC(=O)Nc1ccc(Cl)c(C(F)(F)F)c1)C(=O)Cn1cc([N+](=O)[O-])ccc1=O,.,2,.,.
FC(F)(F)c1ccc(C2[C@H]3CN(Cc4cccnc4)[C@H](c4ccccc4)C34CC2(c2cccnc2)C4)cc1 (some centres undefined),13,5,4,.
Cc1ccc(S(=O)(=O)CCC(=O)c2cccc([N+](=O)[O-])c2)cc1,3,1,20*,-113
CCCN1Cc2cccc(C(=O)NCc3ccc4c(c3)OCO4)c2C1=O,-8,0,-5,0
CCOC(=O)c1sc(NC(=O)CSc2nc(C)cc(C)n2)c(C#N)c1C,-3,-2,0,-1
C#CCOCCOCCOCCNc1nc(N2CCN(C(=O)[C@H]([C@@H](C)CC)n3cc([C@@H](N)CC(C)C)nn3)CC2)nc(N2CCN(C(=O)[C@H]([C@@H](C)CC)n3cc([C@@H](N)CC(C)C)nn3)CC2)n1,14,2,25*,-3
Cc1nc2sc(C(c3cccc(F)c3)N3CCCC(C)C3)c(O)n2n1 (centres undefined),85*,-2,-7,-2
N/C(=N\OC(=O)c1ccccc1Cl)c1ccc(Cl)cc1,-1,0,-5,3
CC1=NN(C(C#N)c2ccccc2)C(c2ccccc2)C1 (centres undefined),1,0,18*,-2
Cc1csc2nc(O)c(C(=O)NCCC3=CCCCC3)c(=O)n12,-1,-2,-5,.
CC(C)COCc1ccc(O)c2ncccc12,98*,6,-2,6
CC(=O)n1c2ccccc2c2ccccc21,4,4,-3,1
Cc1cccc(C)c1OCC(=O)Nc1ncn[nH]1,-20,3,-1,29*
CCOC(=O)C1=C(CSc2nc(C)cc(C)c2C#N)OC(N)=C(C#N)C1c1cccs1 (centres undefined),.,.,22*,4
O=C(N=C1SC2CS(=O)(=O)CC2N1c1ccccc1Cl)C1CCCO1 (centres undefined),-9,1,-3,-2
CC(=O)NCC(=O)OCC(=O)N1c2ccccc2Sc2ccccc21,-10,-5,-23,6
CCCCCCC=C1CCC(CN2CCCC2)C1=O (centres undefined),.,4,.,.
SMILES,Calb FLC,Rin1-Abl PPI inh,Fh CTSL1 inh,M18AAP inhibitor
CCOC(=O)c1cnc2c(-c3ccccc3)c(-c3ccccc3)nn2c1C,4,-2,2,-6
Cc1ccc(-n2c(-c3ccccc3)c[n+]3c2CCC3)cc1,96*,2,-3,-4
Cc1ccc(C(=O)OCn2ncc(Cl)c(Cl)c2=O)cc1,114*,-1,-9,4
Fc1ccc(-n2c(-c3ccco3)n[nH]c2=S)cc1,3,-3,.,16
C=CCOc1ccc(C(=O)c2ccccc2)c(OCC(=O)NC2(C#N)CCCC2)c1,-2,0,18*,4
CCN=C1S/C(=C\c2ccc(Sc3ccc(Cl)cc3)o2)C(=O)N1CC,1,0,4,-5
Cc1ccccc1CCN1CCCC(CN(C)C(=O)C(=O)c2ccco2)C1 (centres undefined),-17,1,-2,-2
O=c1[nH][nH]c(=S)n1C1CCCCC1,-4,.,0,58*
COc1cccc(/C=N/Nc2nc3ccccc3[nH]2)c1O,67,1,12,30*
CC1=C(C(=O)N(C)C)CC(CC(=O)NCCc2ccccn2)C(=O)N1Cc1ccc(F)cc1 (centres undefined),.,-1,.,.

# Screens from PubChem.
